Measurements from PubChem BioAssay (NCI).
The panel holds about 83,000 compounds, 20% with a hit somewhere; the sample as a whole holds those more often.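 The endpoint reported here, percent growth, reads 100 for growth as untreated, 0 for no net growth and -100 for all cells dead.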 The source made the active and inactive calls. How the source made its calls: active means growth percent below 10; inactive means the rest.

The molecules below were run on MDA-MB-468 breast (assay: NCI-60 one-dose screen, 48 h (100 = growth as untreated, 0 = no growth, -100 = all killed)). Conditions: 10 µM unless noted.
With `COC(=O)c1ccc2c(c1)Oc1ccc(Cl)cc1-c1cc(C)nn1-2` the growth was 87% (inactive). For `CCOC(=O)c1ccc(NC(C)=O)o1`, the growth was 89.3% (inactive). With `O=Cc1c(O)c2ccccc2[nH]c1=O` the growth was 94.5% (inactive). With `NCCCn1c2c(c3cc(-c4ccn[nH]4)ccc3c1=O)C(=O)c1ccccc1-2` the growth was 62.6% (inactive). In the case of `N#Cc1c2c(nn(-c3ccccc3)c1=O)C(O)=C([N+](=O)[O-])C(c1ccccc1)C2` (stereo unspecified), the growth is reported as 64.1% (inactive). In the case of `COc1ccc(/C(C#N)=C/c2ccccc2OC)cc1`, the growth is reported as -14% (active). `C=CCn1c(SCC(=O)Nc2ccc(/C(C)=N\O)cc2)nnc1-c1cc(-c2ccccc2)nc2ccccc12` was tested, and the growth was 73% (inactive). `c1ccc(CC(NCCNC(Cc2ccccc2)c2ccccc2)c2ccccc2)cc1` (stereo unspecified) was tested, and the growth was -32.9% (active). With `N=C(N)N=Nc1ccc(NN=C(N)N)cc1` the growth was 103% (inactive). In the case of `Cc1c(Cl)cccc1NC(=O)c1sc2nc3c(cc2c1N)COCC3`, the growth is reported as 17.7% (inactive). With `CN(C)CCOc1ccccc1NC1=C(Cl)C(=O)C(Nc2ccccc2OCCN(C)C)=C(Cl)C1=O` the growth was -53.6% (active). With `CCN=c1sc2c(n1NC(=O)c1cc3ccc1CCc1ccc(cc1)CC3)C(=O)c1ccccc1C2=O` the growth was -33.7% (active). With `CCOC(=O)CC1CSC(Nc2ccccc2)=N1` (stereo unspecified) the growth was 106% (inactive). `NS(=O)(=O)Oc1cccc(-c2nc3sccn3c2-c2ccccc2)c1` was tested, and the growth was 18.6% (inactive). For `CCN1C(=O)N(CC)C2Nn3c(s/c(=C4\C(=O)N(CC(C)C)c5ccccc54)c3=O)=NC21` (stereo unspecified), the growth was 15.8% (inactive). For `Nc1cc(C(=O)O)[nH]c(=S)n1`, the growth was 95.3% (inactive).
